Experimental findings from PubChem BioAssay (NCATS) are described below.

SMILES strings stand for the structures. Results filed as inconclusive are left out. Where a call stands in place of a potency, no number is given. Calls of active or inactive are those of the source. Calls follow the shape of the dose curve; as a rule, active = well fitted inhibition curve with a large enough effect; inconclusive = small, poorly fitted or top-dose-only effect; inactive = no such curve, though single readings can be large or run the other way.
Potency is read from the fitted curve at half-maximal effect.

One assay has as its system Zika virus NS2B-NS3 protease (unlinked complex). In words: Primary screen GU Rhodamine qHTS for Zika virus inhibitors: Unlinked NS2B-NS3 protease assay (AID 1347159). Also: nearly all actives have a fitted effect of over 60% in size. As to conditions: Recombinant ZIKV NS2B-NS3 protease, Rhodamine110 substrate fluorescence; series mostly up to 107 µM. The procedure, abridged:
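Compounds, tested up to 114 microM, were incubated for 15 minutes with 25 nM unlinked NS2B-NS3 protease at pH 8.0. Cleavage of 1.5 microM Rhodamine110 substrate was then followed by fluorescence for 15 minutes.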
Take `N#CC[C@H](C1CCCC1)n1cc(-c2ncnc3[nH]ccc23)cn1`: the Potency result is “inactive”.
The same measure, in the same setting: under `CCc1cncnc1N1CCN(Cc2nc3ccc(C(F)(F)F)cc3[nH]2)CC1` stands “inactive”.
The same measure, in the same setting: under `CN(C)c1ccc(C2Nc3ccc4ccccc4c3C3=C2C(=O)CC(C)(C)C3)cc1Br` (stereo not given) stands “inactive”; under `CCCS(=O)(=O)Nc1ccc(F)c(C(=O)c2c[nH]c3ncc(Cl)cc23)c1F`, “inactive”.
The same measure, in the same setting: under `Cc1csc(NC(=O)c2sc3nc4c(c(C(F)(F)F)c3c2N)CCC4)n1` stands “inactive”; under `Cc1cc(Nc2nc(N[C@@H](C)c3ncc(F)cn3)ncc2Cl)n[nH]1`, “inactive”; under `CCC(C)n1ncn(-c2ccc(N3CCN(c4ccc(OC[C@H]5CO[C@](Cn6cncn6)(c6ccc(Cl)cc6Cl)O5)cc4)CC3)cc2)c1=O` (stereo not given in full), “inactive”.
For `CN(C(=O)c1ccc(F)cc1C(F)(F)F)C1CCN(c2nnc(-c3ccnn3C)c3ccccc23)CC1`, the Potency entry is “inactive”.
With `CCN(CC)CCCC(C)Nc1ccnc2cc(Cl)ccc12` (stereo not given), the activity change, negative = inhibition is 52.4% [at 19.1 µM] (inactive).
For `O=c1[nH]c(-c2ccc(C(F)(F)F)cc2)nc2c1CSCC2`, the Potency entry was “inactive”.
On the same count and under the same terms, under `CCOc1cc(C(=O)Nc2ccc(Cl)c(-c3nc4ccccc4[nH]3)c2)cc(OCC)c1OCC` stands “inactive”.
Same read-out and setting: as for `C#Cc1cccc(Nc2ncnc3cc(OCCOC)c(OCCOC)cc23)c1`, the entry is “inactive”; as for `O=C(Nc1ccc(F)c(C(F)(F)F)c1)Nc1nnc(-c2ccncc2)s1`, 8.91 µM (active).

A further assay has as its system Zika virus NS2B-NS3 protease (linked construct). In words: Primary screen NINDS Rhodamine qHTS for Zika virus inhibitors (AID 1347160). Also: nearly all actives have a fitted effect of over 55% in size. Conditions: purified NS2B-NS3 protease, Rhodamine110 substrate fluorescence; series mostly up to 57.1 µM. In short, it runs like this:
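Percent inhibition, normalized to uninhibited and enzyme-free controls, is fitted to a 4-parameter Hill equation. Fluorescence change comes from a 15-min cleavage of 1.5 microM bis-peptide Rhodamine110 substrate by 25 nM linked NS2B-NS3 at room temperature.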
Take `N#CC[C@H](C1CCCC1)n1cc(-c2ncnc3[nH]ccc23)cn1`: the Potency entry is “inactive”.
Consider `CC[C@H](Nc1ncnc2nc[nH]c12)c1nc2cccc(F)c2c(=O)n1-c1ccccc1`, for which the Potency result was “inactive”.
Still for that read-out and setting: under `CC[C@@H](C)[C@H](NC(=O)[C@H](CC1CCCCC1)NC(=O)c1ccno1)C(=O)N1CCC2(CCc3ccccc32)CC1` stands “inactive”.
As to `CCc1cncnc1N1CCN(Cc2nc3ccc(C(F)(F)F)cc3[nH]2)CC1`, the Potency result was “inactive”.
For `CN(C)c1ccc(C2Nc3ccc4ccccc4c3C3=C2C(=O)CC(C)(C)C3)cc1Br` (stereo not given), the Potency entry is “inactive”.
Same read-out and setting: as for `O=C(Nc1cccnc1)N1CCC(Cc2cccc(Oc3ccc(C(F)(F)F)cn3)c2)CC1`, the entry is “inactive”; as for `CCCS(=O)(=O)Nc1ccc(F)c(C(=O)c2c[nH]c3ncc(Cl)cc23)c1F`, “inactive”.
Same read-out and setting: as for `C[C@H](NC(=O)Cc1cc(F)cc(F)c1)C(=O)N[C@@H]1C(=O)N(C)c2ccccc2-c2ccccc21`, the entry is “inactive”; as for `Cc1csc(NC(=O)c2sc3nc4c(c(C(F)(F)F)c3c2N)CCC4)n1`, “inactive”; as for `CCCS(=O)(=O)Nc1ccc(F)c(C(=O)c2c[nH]c3ncc(-c4ccc(Cl)cc4)cc23)c1F`, “inactive”.
Still for that read-out and setting: under `Clc1ccc(Nc2nnc(Cc3ccncc3)c3ccccc23)cc1` stands “inactive”.
For `Cc1cc(Nc2nc(N[C@@H](C)c3ncc(F)cn3)ncc2Cl)n[nH]1`, the Potency result is “inactive”.
Still for that read-out and setting: under `CCC(C)n1ncn(-c2ccc(N3CCN(c4ccc(OC[C@H]5CO[C@](Cn6cncn6)(c6ccc(Cl)cc6Cl)O5)cc4)CC3)cc2)c1=O` (stereo not given in full) stands “inactive”.
Regarding `CN(C(=O)c1ccc(F)cc1C(F)(F)F)C1CCN(c2nnc(-c3ccnn3C)c3ccccc23)CC1`, the Potency result was “inactive”.
Consider `CCN(CC)CCCC(C)Nc1ccnc2cc(Cl)ccc12` (stereo not given), for which the outcome is “inactive [at 10.7 µM]”.
In the case of `O=c1[nH]c(-c2ccc(C(F)(F)F)cc2)nc2c1CSCC2`, the Potency entry is “inactive”.
As to `CCOc1cc(C(=O)Nc2ccc(Cl)c(-c3nc4ccccc4[nH]3)c2)cc(OCC)c1OCC`, the Potency result was “inactive”.
Same read-out and setting: as for `Cc1n[nH]c(C)c1Cc1sc2c(c1C(=O)N1C[C@H](O)CO1)c(=O)n(C)c(=O)n2CC(C)C`, the entry is “inactive”; as for `C#Cc1cccc(Nc2ncnc3cc(OCCOC)c(OCCOC)cc23)c1`, “inactive”.
Same read-out and setting: under `O=C(Nc1ccc(F)c(C(F)(F)F)c1)Nc1nnc(-c2ccncc2)s1` stands 2.82 µM (active); under `COc1cc2nccc(Oc3ccc(NC(=O)NC4CC4)c(Cl)c3)c2cc1C(N)=O`, “inactive”; under `COc1cc(F)c(F)c(Nc2ccc(I)cc2F)c1NS(=O)(=O)C1(C[C@H](O)CO)CC1`, “inactive”.
